From PubChem BioAssay
T cruzi growth-1: inhibitors of T. cruzi proliferation. inhibition, % at 8.34 µM. T. cruzi beta-gal in NIH3T3, GalScreen luminescence, 90 h. hit rate 5.9% among 77,000;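 active = mean inhibition above about 93%, with at least 55% of replicates each passing it, limit read from the data, passing the limit was not always enough; inconclusive = only one of those two conditions holds; inactive = neither condition holds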
Pf Dd2 inh: P. falciparum Dd2 growth inhibition; SYBR Green, 72 h; active compounds read low; activity change, % at 10 µM; hit rate 2.3% among 94,000; AID 1159554; in the data active = activity change below about -80%; inconclusive = no clear call, values can overlap the other calls
C diff growth: inhibitors of Clostridium difficile growth. Clostridium difficile clinical isolate growth, OD600, 24 h; active compounds read low. hit rate 0.25% among 86,000. AID 1259249. growth activity, negative = inhibition, % at 16 µg/mL (by protocol);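 active = mean growth activity at or below -80% and every replicate also at or below -80%; inconclusive = mean at or below -80% but some replicate above -80%; inactive = mean growth activity above -80%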
T cruzi growth-2: Trypanosoma cruzi proliferation inhibition; AID 651739; hit rate 72% among 5,600; inhibition, % at 8.35 µM; T. cruzi beta-gal in NIH3T3, GalScreen luminescence, 90 h; shares compounds with T cruzi growth-1;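 active = mean replicate inhibition above about 95% and at least 55% of replicates individually reaching it, limit read from the data; inconclusive = only one of the two criteria is met; inactive = neither criterion is met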
T cruzi growth-3: inhibitors of T. cruzi proliferation | shares compounds with T cruzi growth-1 | T. cruzi beta-gal in NIH3T3, GalScreen luminescence, 90 h | inhibition, % at 2.09 µM | hit rate 21% among 5,600 | AID 651740;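 active = mean inhibition above about 95%, with at least 55% of replicates also reaching it, limit read from the data; inconclusive = meets just one of the two conditions; inactive = meets neither condition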
3T3 cytotox: kills mouse NIH/3T3 fibroblasts. shares compounds with T cruzi growth-1. NIH/3T3 viability, CellTiter-Glo ATP luminescence, 90 h. cytotoxicity (signal decrease), % at 8.35 µM. hit rate 14% among 5,600. AID 651742;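 active = mean signal decrease across replicates above about 35% based on untreated-well scatter, with enough replicates individually passing, limit read from the data; inconclusive = no rule stated though some were filed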
NIH3T3 tox 2: kills mouse NIH/3T3 fibroblasts; shares compounds with T cruzi growth-1; NIH/3T3 viability, CellTiter-Glo ATP luminescence, 90 h; inhibition, % at 24.9 µM; hit rate 56% among 5,600;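 active = mean loss of cell viability signal at or above a set limit, and enough replicates individually reaching it; inconclusive = meets only the mean limit or only the replicate share; inactive = meets neither condition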
Numbers stand for hits; - = inactive; ? = inconclusive; . = not tested or not shown. Only some compounds are listed: those with a hit (about 6.8% of all), similar ones and a draw of the others.

SMILES | T cruzi growth-1 | Pf Dd2 inh | C diff growth | T cruzi growth-2 | T cruzi growth-3 | 3T3 cytotox | NIH3T3 tox 2
C[C@@H]1CN([C@@H](C)CO)C(=O)CCCn2nncc2CO[C@@H]1CN(C)Cc1ccc(C(=O)O)cc1 | . | - | - | . | . | . | .
C[C@H](CO)N1C[C@H](C)[C@@H](CN(C)Cc2ccc(C(=O)Nc3ccccc3N)cc2)Oc2c(NC(=O)c3cnccn3)cccc2C1=O | 106.4 | -92.3 | - | 103.7 | 103.5 | - | 51.9
C[C@H]1CN([C@@H](C)CO)S(=O)(=O)c2ccc(C3=CCCC3)cc2O[C@H]1CN(C)Cc1cccnc1 | - | - | - | . | . | . | .
CCCC(=O)N1CCC2(CC1)CN(Cc1ccccc1F)[C@H](CO)c1c2c2ccc(OC)cc2n1C | . | ? | - | . | . | . | .
C[C@@H]1CN([C@H](C)CO)C(=O)c2cc(N(C)C)ccc2O[C@@H](C)CCCCO[C@H]1CN(C)C(=O)Nc1ccc(C(F)(F)F)cc1 | - | - | - | . | . | . | .
CO[C@@H]1CN(C)C(=O)c2ccc(NS(C)(=O)=O)cc2OC[C@@H](C)NC[C@H]1C | - | - | - | . | . | . | .
Cc1ccc(S(=O)(=O)Nc2ccc3c(c2)C(=O)N([C@@H](C)CO)C[C@H](C)[C@H](CN(C)S(=O)(=O)c2ccc(F)cc2)OCCCC[C@H](C)O3)cc1 | 116 | - | - | 104 | - | - | -
O=C(Nc1ccc(-c2ccccc2)cc1)[C@H]1[C@H](CO)[C@H]2Cn3c(cccc3=O)[C@H]2N1CC1CCCCC1 | ? | - | - | - | 110 | - | 107
O=C(Nc1ccccc1)N1CCCCN2[C@H](CO)[C@H](c3ccc(-c4ccccc4)cc3)[C@@H]2C1 | 112.5 | - | - | 108.7 | - | - | -
C[C@H](CO)N1C[C@H](C)[C@@H](CN(C)Cc2ccncc2)Oc2cc(C3=CCCCC3)ccc2S1(=O)=O | 115.5 | - | - | 103.2 | 102.3 | 51.8 | 104.8
C[C@H](CO)N1C[C@H](C)[C@H](CN(C)C(=O)Nc2ccc(F)cc2)Oc2ccc(NC(=O)CCN3CCOCC3)cc2C1=O | - | - | - | . | . | . | .
N#C[C@@H]1N[C@@H](CO)[C@H]1c1ccc(C#Cc2ccccc2F)cc1 | - | - | - | . | . | . | .
Cc1ccc(S(=O)(=O)Nc2ccc3c(c2)C(=O)N([C@@H](C)CO)C[C@@H](C)[C@@H](CN(C)C(=O)Nc2c(C)noc2C)OCCCC[C@@H](C)O3)cc1 | - | - | - | . | . | . | .
CCC(=O)N1CC[C@@H]2[C@H]1c1cc(-c3cccc(F)c3)ccc1N(C)[C@@H]2CO | - | - | - | . | . | . | .
Cc1ccc(S(=O)(=O)N(C)C[C@H]2Oc3ccc(NC(=O)C4CC4)cc3C(=O)N([C@H](C)CO)C[C@@H]2C)cc1 | - | - | - | . | . | . | .
COc1ccc(S(=O)(=O)N(C)C[C@H]2Oc3c(NC(=O)Nc4cccc5ccccc45)cccc3C(=O)N([C@H](C)CO)C[C@H]2C)cc1 | 127.8 | -82.6 | - | - | - | - | 28.9
C[C@H](CO)N1C[C@H](C)[C@H](CN(C)C)Oc2cc(/C=C/c3ccccc3)ccc2S1(=O)=O | - | - | - | . | . | . | .
CO[C@@H]1CN(C)C(=O)c2cc(NC(=O)Nc3cccc(F)c3)ccc2OC[C@@H](C)N(C(=O)C2CC2)C[C@H]1C | - | - | - | . | . | . | .
CN(C)C(=O)c1ccc(-c2ccc3c(c2)[C@H]2[C@H](CCN2C(=O)Cc2ccccn2)[C@H](CO)N3C)cc1 | - | - | - | . | . | . | .
CCCNC(=O)N1CC(=O)N2[C@H](CO)[C@@H](c3ccc(C#Cc4cccc(F)c4)cc3)[C@@H]2C1 | . | - | - | . | . | . | .
C[C@H](NC(=O)C[C@H]1C[C@@H]2c3cc(NC(=O)CC4CC4)ccc3O[C@@H]2[C@H](CO)O1)c1ccccc1 | - | - | - | . | . | . | .
Cc1noc(C)c1NC(=O)Nc1ccc2c(c1)C(=O)N([C@H](C)CO)C[C@H](C)[C@@H](CN(C)Cc1ccc(Cl)c(Cl)c1)OCCCC[C@@H](C)O2 | - | - | - | . | . | . | .
C[C@H](CO)N1C[C@H](C)[C@H](CN(C)Cc2ccc(C(=O)Nc3ccccc3N)cc2)Oc2c(NC(=O)c3nc4ccccc4s3)cccc2C1=O | ? | -92.6 | . | 102.3 | 105.0 | - | 63.7
C[C@H](CO)N1C[C@H](C)[C@@H](CN(C)C(=O)Nc2cc(F)ccc2F)Oc2cc(-c3cccc(F)c3)ccc2S1(=O)=O | 107 | - | - | 111 | - | - | 32
Cc1ccc(-c2ccc([C@@H]3[C@H](CO)N4CCCCN(S(=O)(=O)c5cccc(C)c5)C[C@@H]34)cc2)cc1 | 108 | - | - | ? | 98 | - | 104
SMILES | T cruzi growth-1 | Pf Dd2 inh | C diff growth | T cruzi growth-2 | T cruzi growth-3 | 3T3 cytotox | NIH3T3 tox 2
Cc1noc(C)c1NC(=O)Nc1cccc2c1O[C@H](CN(C)S(=O)(=O)c1ccc(F)cc1)[C@@H](C)CN([C@@H](C)CO)C2=O | - | - | - | . | . | . | .
C[C@H]1CCCCO[C@H](CN(C)C(=O)Nc2cccc3ccccc23)[C@@H](C)CN([C@@H](C)CO)C(=O)c2cc(NS(=O)(=O)c3ccc(Cl)cc3)ccc2O1 | ? | - | - | 97 | 119 | - | -
C[C@@H]1CCCCO[C@@H](CN(C)C(=O)CCC(F)(F)F)[C@@H](C)CN([C@@H](C)CO)C(=O)c2cc(NC(=O)Nc3ccc4c(c3)OCO4)ccc2O1 | - | - | - | . | . | . | .
CC(C)NC(=O)Nc1ccc2c(c1)C(=O)N([C@H](C)CO)C[C@H](C)[C@@H](CN(C)Cc1ccncc1)OCCCC[C@@H](C)O2 | - | - | - | . | . | . | .
C[C@H]1CCCCO[C@H](CN(C)Cc2ccc(C(F)(F)F)cc2)[C@@H](C)CN([C@@H](C)CO)C(=O)c2cc(NC(=O)CCC(F)(F)F)ccc2O1 | - | - | - | . | . | . | .
COc1ccc(S(=O)(=O)N(C)C[C@H]2Oc3c(NC(=O)Nc4cccc5ccccc45)cccc3C(=O)N([C@H](C)CO)C[C@@H]2C)cc1 | 117.0 | - | - | 108.3 | - | - | -
C[C@@H]1CN([C@@H](C)CO)C(=O)Cc2cc(NC(=O)NC3CCCCC3)ccc2O[C@H]1CN(C)Cc1ccc2c(c1)OCO2 | . | - | - | . | . | . | .
CC(C)CC#Cc1ccc2c(c1)O[C@H](CN(C)Cc1cncnc1)[C@H](C)CN([C@@H](C)CO)S2(=O)=O | - | - | - | . | . | . | .
CN(C)c1ccc2c(c1)[C@H]1C[C@H](CC(=O)NCc3ccccc3)O[C@H](CO)[C@H]1O2 | - | - | . | . | . | . | .
C[C@@H]1CN([C@@H](C)CO)C(=O)c2cc(NC(=O)Nc3ccc(F)cc3)ccc2O[C@@H](C)CCCCO[C@@H]1CN(C)Cc1ccc(C(F)(F)F)cc1 | 101.4 | - | . | 104.6 | 114.0 | - | -
C[C@@H]1CN([C@@H](C)CO)C(=O)Cc2cc(NC(=O)Cn3cnnn3)ccc2O[C@@H]1CN(C)C(=O)NC1CCCCC1 | - | - | - | . | . | . | .
CO[C@@H]1CN(C)C(=O)c2cc(NC(=O)c3cc(C)on3)ccc2OC[C@H](C)NC[C@H]1C | - | - | . | . | . | . | .
Cc1ccccc1-c1ccc(C2[C@H]3CNC[C@@H]2N3C(=O)Nc2ccc(F)cc2)cc1 (stereo not given in full) | . | - | - | . | . | . | .
COc1ccc(NC(=O)Nc2ccc3c(c2)C(=O)N([C@H](C)CO)C[C@H](C)[C@@H](CN(C)C(=O)Cc2ccccc2)OCCCC[C@@H](C)O3)cc1 | - | - | - | . | . | . | .
C[C@H]1CN([C@@H](C)CO)C(=O)c2cccc(NC(=O)C3CCOCC3)c2O[C@@H]1CN(C)Cc1ccc(C(=O)Nc2ccccc2N)cc1 | . | - | - | . | . | . | .
CC(C)NC(=O)N(C)C[C@H]1Oc2ccc(NC(=O)Cc3cn(C)c4ccccc34)cc2CC(=O)N([C@H](C)CO)C[C@@H]1C | - | - | - | . | . | . | .
O=C(c1ccc(F)cc1)N1CC(=O)N2[C@@H](CO)[C@H](c3ccc(C#CC4CCCC4)cc3)[C@@H]2C1 | . | - | - | . | . | . | .
